About 14,000 (4.5%) of roughly 310,000 compounds showed an effect of 50% or more. Effects have a minus sign here. The list comes from a sample in which strong results are over-represented; it also holds similar structures and randomly drawn compounds.
What follows are compounds tested against human ether-à-go-go-related gene (hERG) potassium channel (human, UniProt Q12809) (assay: primary screen, population patch clamp on CHO cells stably expressing hERG; higher = less effect of the substance).
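Further: peak tail current of the secondary pulse compared with the same well before compound.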

human ether-à-go-go-related gene (hERG) potassium channel, sequence (Q12809 whole entry, looked up): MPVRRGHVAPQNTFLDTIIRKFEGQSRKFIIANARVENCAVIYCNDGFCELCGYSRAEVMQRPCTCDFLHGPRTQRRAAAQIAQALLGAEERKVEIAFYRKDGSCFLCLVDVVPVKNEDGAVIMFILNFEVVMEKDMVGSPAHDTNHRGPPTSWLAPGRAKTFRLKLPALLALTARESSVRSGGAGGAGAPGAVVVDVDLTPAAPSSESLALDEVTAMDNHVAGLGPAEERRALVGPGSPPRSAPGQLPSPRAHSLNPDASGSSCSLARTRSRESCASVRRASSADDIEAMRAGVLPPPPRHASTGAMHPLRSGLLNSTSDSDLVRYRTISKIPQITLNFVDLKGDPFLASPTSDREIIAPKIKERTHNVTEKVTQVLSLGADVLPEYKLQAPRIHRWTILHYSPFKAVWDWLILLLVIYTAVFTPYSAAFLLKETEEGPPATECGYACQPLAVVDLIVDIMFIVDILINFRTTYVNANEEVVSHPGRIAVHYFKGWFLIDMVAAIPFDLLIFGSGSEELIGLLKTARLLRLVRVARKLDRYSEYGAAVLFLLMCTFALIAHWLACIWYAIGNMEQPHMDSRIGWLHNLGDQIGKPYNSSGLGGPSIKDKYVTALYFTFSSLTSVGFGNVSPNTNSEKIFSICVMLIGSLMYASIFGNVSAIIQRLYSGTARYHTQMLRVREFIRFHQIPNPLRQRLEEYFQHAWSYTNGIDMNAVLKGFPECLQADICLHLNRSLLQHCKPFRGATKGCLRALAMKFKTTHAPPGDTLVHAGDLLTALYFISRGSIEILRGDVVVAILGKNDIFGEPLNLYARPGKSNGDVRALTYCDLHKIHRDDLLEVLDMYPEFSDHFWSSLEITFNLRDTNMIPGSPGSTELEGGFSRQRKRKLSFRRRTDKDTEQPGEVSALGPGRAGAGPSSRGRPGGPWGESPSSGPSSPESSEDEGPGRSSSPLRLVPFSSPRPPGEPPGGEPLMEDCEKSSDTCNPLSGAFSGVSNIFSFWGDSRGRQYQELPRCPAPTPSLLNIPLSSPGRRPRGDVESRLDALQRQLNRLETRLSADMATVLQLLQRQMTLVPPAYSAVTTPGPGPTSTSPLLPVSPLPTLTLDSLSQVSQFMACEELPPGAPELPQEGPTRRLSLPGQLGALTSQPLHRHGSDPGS

| Structure (SMILES) | hERG current change (%, negative = inhibition) at 10uM [%] |
| --- | --- |
| Cc1ccccc1C(=O)Nc1ccc(N2CCN(C)CC2)nc1 | -1.6 |
| COc1cc2c(cc1OC)C(C)N(C(=O)C(NC(=O)c1ccccc1)C(C)C)CC2 (stereo not shown) | 7.1 |
| CCCn1c(N)c(C(=O)CN(C)CC(=O)Nc2ccccc2C(F)(F)F)c(=O)[nH]c1=O | -0.764 |
| Cc1ccc(C)c(S(=O)(=O)N2CCN(CC(=O)Nc3ccc([N+](=O)[O-])cc3)CC2)c1 | -40.7 |
| COc1cc(C(=O)N2CCN(S(=O)(=O)c3ccc(C)cc3)CC2)ccc1OCc1c(C)noc1C | -21 |
| CN(C)S(=O)(=O)c1ccc(NC(=O)COC(=O)CC2CC3CCC2C3)cc1 (stereo not shown) | -9.56 |
| COc1ccc(NC(=O)CCCNS(=O)(=O)c2cccs2)cc1 | 2.91 |
| CC(=O)Oc1ccc(/C(C)=N/N2CCN(Cc3ccc(C)cc3)CC2)cc1 | -73.2 |
| N#CCCn1cc(C(=O)O)c(-c2cc3ccccc3o2)n1 | 24.6 |
| CCOc1cccc(OCCOCCN2CCCC2)c1 | -10.1 |
| O=C(CCc1nc2ccccc2c(=O)[nH]1)N1CCN(S(=O)(=O)c2ccc(F)cc2)CC1 | -27.6 |
| Clc1ccc(CNc2nnnn2-c2ccccc2)c(Cl)c1 | 20.7 |
| CC(C)OC(=O)CC(=O)CSc1nc2c(c(-c3cccs3)c1C#N)CCC2 | -8.89 |
| CC(=O)Nc1ccc(Nc2nc(-c3c(C)nc4ccccn34)cs2)cc1 | 18.4 |
| O=C(Nc1ccc2snnc2c1)N1CCSCC1 | 6.76 |
| Cc1cccc(C(=O)NC(C)c2ccc(-n3ccnc3)cc2)c1C (stereo not shown) | -42.2 |
| CN(Cc1nccs1)C(=O)c1ccc(OC2CCN(Cc3ccccn3)CC2)cc1 | -11.5 |
| CCC(=O)Nc1nc2ccc(NC(=O)c3cc(OC)c(OC)c(OC)c3)cc2s1 | -9.76 |
| CCCNC(=O)COC(=O)c1ccccc1OCc1ccc(Cl)cc1 | -0.354 |
| O=S(=O)(c1ccccc1)C(/C=N\O)/C=C/c1ccccc1 (stereo not shown) | 4.57 |
| CN(C)S(=O)(=O)c1ccc(F)c(C(=O)Nc2ccccc2C(=O)NC2CC2)c1 | -38.7 |
| O=C(O)COCC(=O)N1CCCN(c2ccc(C(F)(F)F)cn2)CC1 | 14.3 |

| Structure (SMILES) | hERG current change (%, negative = inhibition) at 10uM [%] |
| --- | --- |
| Cc1ccccc1N1CCN(C2CCCN(C(=O)CCC(F)(F)F)C2)CC1 (stereo not shown) | -47.3 |
| Cc1ccc2c(c1)C1CN(C)CCC1N2C(=O)c1ccc(Br)o1 (stereo not shown) | -38 |
| COc1ccc(S(=O)(=O)N2CCCCCC2)cc1NC(=O)CN1C(=O)NC(C)(c2ccc(C)cc2)C1=O (stereo not shown) | -12.8 |
| O=C(COC(=O)c1ccc([N+](=O)[O-])o1)Nc1cccc(S(=O)(=O)N2CCCCC2)c1 | -56.6 |
| CCOc1ccccc1C(=O)NC1CCN(CC(=O)Nc2cc(OC)ccc2OC)CC1 | -77.2 |
| COc1ccc(N2CCN(C(=O)C3CCCN(S(=O)(=O)c4ccc(C)cc4)C3)CC2)cc1 (stereo not shown) | -53.4 |
| O=C(OCc1ccc(Br)cc1)c1cccnc1 | -5.96 |
| O=C(Nc1cccc(C(=O)O)c1)/C(=C\c1ccco1)NC(=O)c1ccc(Br)o1 | -28.1 |
| C=CCn1c(N2CCN(c3ccc(OC)cc3)CC2)nc2c1c(=O)n(C)c(=O)n2C | -32.1 |
| CC(O)CNc1nc2c(c(=O)n(Cc3ccc(Br)cc3)c(=O)n2C)n1C (stereo not shown) | -12.6 |
| CCOC(=O)c1ccc(-n2c(CN3CCC(C(N)=O)CC3)nc3ccc([N+](=O)[O-])cc3c2=O)cc1 | -27.3 |
| CN(CCCNC(=O)CSc1cc(=O)n(C)c2cc(Cl)ccc12)Cc1ccccc1 | -63.5 |
| Cc1cc(C)n2nc(C(=O)OCC(=O)Nc3ccc4c(c3)OC(F)(F)O4)nc2n1 | -63.8 |
| COc1ccc2cc(CN(C(=O)Nc3ccccc3)C3CCCC3)c(=O)[nH]c2c1 | -60.5 |
| Cc1c(S(=O)(=O)NCCc2ccccc2)c(=O)n(C)c(=O)n1C | -1.25 |
| CCOCc1c(C(=O)NCc2ccccc2CN2CCCC2)oc2ccccc12 | -72 |
| COc1ccc(C(=O)OCC(=O)c2ccc(C3CCCCC3)cc2)cc1 | 5.66 |
| CCOC(=O)c1cc(S(=O)(=O)N(C)Cc2ccccc2)cn1C | -11.7 |
| N#Cc1ccc(OCC(=O)Nc2ccncc2)cc1 | 18.1 |
| O=C(CNC(=O)c1ccco1)OCc1c(F)cccc1Cl | -5.42 |
| O=C(c1cccnc1)N1CCN(S(=O)(=O)c2ccc3ccccc3c2)CC1 | -34.9 |
| CCc1ccc(OCC(O)CN2CCCC2)cc1.Cl (stereo not shown) | -13.8 |

| Structure (SMILES) | hERG current change (%, negative = inhibition) at 10uM [%] |
| --- | --- |
| O=C(Nc1ccccc1)c1cc(-n2cnnc2)ccc1Cl | 9.46 |
| O=C(NCCCN1CCCC1=O)Nc1ccc(F)c(Cl)c1 | -1.92 |
| O=C(COC(=O)c1ncc(Cl)c(Cl)c1Cl)NC1CCCCCC1 | 19 |
| O=C1N(Cc2cccc(Cl)c2)C[C@@H]2C[C@@H](c3cccn3-c3nccs3)N3CCC[C@@]123 | -68 |
| Nc1nonc1-n1nnc(C(=O)N/N=C/c2ccccc2)c1CSc1ccc(Cl)cc1 | -23.6 |
| CCN(CC)c1cc(C)c2cc(NC(=O)c3ccc(Br)o3)ccc2n1 | -76.1 |
| COc1ccc(CCN2CC(C(=O)N(C)Cc3cccnc3)CC2=O)cc1OC (stereo not shown) | 8.53 |
| Cc1ccc(OCc2cc(C(=O)N3CCCCCCC3)no2)cc1C | 3.22 |
| CN(C1CCCC1)C1CCN(C(=O)CNC(=O)/C=C/c2cccc(C(F)(F)F)c2)CC1 | -62.6 |
| CCCN(CCC)CCCNC(=O)C(NS(=O)(=O)c1ccc2c(c1)CCC(=O)N2)c1ccccc1 (stereo not shown) | 20.5 |
| Cc1ccc(NC(=O)Cn2cnc3cc([N+](=O)[O-])ccc3c2=O)c(Cl)c1 | 16.4 |
| Cc1nnc(Sc2cc(C(=O)NCCCN(C)Cc3ccccc3)c3ccccc3n2)s1 | -56.2 |
| Cc1oc(C(C)(C)C)cc1C(=O)N1CCN(c2ccc(C(F)(F)F)cn2)CC1 | -5.33 |
| CCCn1c(C2CC(=O)N(c3ccc(C)cc3)C2)nc2ccccc21 (stereo not shown) | -52.9 |
| CC(O)CNc1nc2sc3c(c2c(=O)n1Cc1ccco1)CCCCC3 (stereo not shown) | 4.61 |
| COc1ccc(C)cc1Nc1n[n+](-c2ccccc2)c(-c2ccc(OC)c(OC)c2OC)s1.[Cl-] | -71.8 |
| CCCCn1c(=NC(=O)c2cccnc2)c(C#N)cc2c(=O)n3cccc(C)c3nc21 | -10.6 |
| COc1cccc(CNC(=O)C(C)n2nc(C)n3c(cc4occc43)c2=O)c1 (stereo not shown) | 7.17 |
| Cc1ccc(C(O)(C(=O)NNS(=O)(=O)c2ccc(C)cc2)c2ccc(C)cc2)cc1 | -5.55 |
| Cc1nc(S(=O)(=O)Cc2ccccc2Cl)nc2c1CCC2 | 24.1 |
| Cc1ccc(S(=O)(=O)N2CCCCC2)cc1NC(=O)c1cc2ccccc2o1 | -7.85 |
| OCCN(Cc1ccccc1)Cc1ccc(F)c(F)c1 | -14.9 |

| Structure (SMILES) | hERG current change (%, negative = inhibition) at 10uM [%] |
| --- | --- |
| COc1ccc(CC(=O)Nc2cc(C)on2)cc1OC | 2.2 |
| COc1ccc(NC(=O)c2cc(-c3ccccn3)nc3ccccc23)cc1S(=O)(=O)N(C)C | -16.6 |
| N#CCCN1CCN(S(=O)(=O)c2ccc(C#N)cc2)CC1 | -10.6 |
| CC(C)CC(=O)Nc1ccc2c(c1)nc(CCN1CCCCC1)n2C | -9.9 |
| COc1cc(NC(=O)CSc2c3c(nc4ccccc24)CCC3)cc(OC)c1OC | -7.51 |
| CCOC(=O)C1CCN(Cc2ccc(OC)c(OCc3ccccc3)c2)CC1 | -38.3 |
| O=C(NCCCN1CCOCC1)C(=O)N/N=C/c1ccccc1 | -20.2 |
| COc1ccc(CN(CCC(c2ccco2)C(C)C)C(C)=O)cc1OC (stereo not shown) | 0.825 |
| Cc1ccccc1C1c2[nH]c3ccccc3c2C[C@H]2C(=O)N(c3ccccc3C(=O)NCCCN3CCOCC3)C(=O)N12 (stereo partly shown) | -21.3 |
| COc1ccccc1N1CCN(C(=O)c2sc3ncn(CC(=O)N4CCC(C)CC4)c(=O)c3c2C)CC1 | -29.3 |
| Cc1cc([N+](=O)[O-])nn1CC(=O)N1CCN(Cc2ccccc2)CC1 | -8.96 |
| CNC(=O)COC(=O)c1cccnc1SC | 3.53 |
| C[C@]12CS(=O)(=O)C[C@H]1SC(=S)N2c1ccccc1 | -0.916 |
| Cc1ccccc1NC(=O)c1ccc(Cl)c(NC(=O)c2ccncc2)c1 | -32.1 |
| O=C(Nc1ccccn1)c1cc(-c2cccc(Cl)c2)nc2ccccc12 | 13.3 |
| Cn1c(=O)[nH]c(=O)c2c1nc(OC(=O)c1ccccc1)n2CC(O)COc1ccccc1 (stereo not shown) | 23.2 |
| COc1ccc(NC(=O)c2oc3ccc(S(=O)(=O)N4CCOCC4)cc3c2C)cc1 | 3.58 |
| COc1ccc2[nH]c3c(=O)n(Cc4ccncc4)cnc3c2c1 | -11 |
| COc1ccc(-c2c[n+](CC(=O)OC3CC(C)CCC3C(C)C)c3n2CCC3)cc1.[Cl-] (stereo not shown) | -69.3 |
| Cn1cc(CN2CCC(C(O)CCc3ccccc3)CC2)c(-c2ccccc2F)n1 (stereo not shown) | -71.3 |
| COc1cccc(NC(=O)CN(C)C(=O)c2cc(C)oc2C)c1 | 6.56 |
| CCOc1cc(C)c(S(=O)(=O)N2CCCC2)cc1C | -14.6 |

Source: PMC4336329 (PLoS ONE, 2015)
